About 2,700 (4%) of roughly 68,000 compounds showed an effect of 50% or more. This excerpt belongs to a sample that is enriched for strong results.
system: Plasmodium berghei; assay: Screen against P. berghei liver stage (PbLuc), transformed with Luciferase, at 2uM; type: functional, HepG2; conditions: tested at 2 uM

Structure (SMILES)	INHIBITION
CC(C)CNC(=O)c1cccc(CN2CCc3c(ncn3C)C2)c1	21.43%
Cc1ccsc1C(=O)N(C)Cc1ccncc1	-32.02%
Cc1cccc(CN2CCc3cc(C(=O)O)c(N(C)C)nc3CC2)n1	30.19%
Cc1nc(C)n(CC2CCCN(CCOc3ccc(F)cc3)C2)n1 (stereo not drawn)	-23.18%
CC(NC(=O)NCC1(c2ccc(F)cc2)CC1)c1nncn1C (stereo not drawn)	-7.13%
CC(=O)N1CCC2(CC1)CN(C(=O)c1ccc3c(c1)OCCO3)C2	41.38%
CCNC(c1cccnc1)c1ccc(F)cc1F (stereo not drawn)	53.98%
CSCCC(=O)N1CCC(CCC(=O)NCC2CCCO2)CC1 (stereo not drawn)	20.71%
Cc1ccc(CCNC(=O)Nc2cc(C(F)(F)F)c[nH]c2=O)o1	-0.12%
Cc1ncsc1COC(=O)c1cccc2c1OCCO2	38.1%
CC(C)N1CCOC[C@H]1c1nc(C(C)(C)C)c[nH]1	-0.14%
CCc1ncnc2c1CCN(S(=O)(=O)CC)CC2	1.81%
CNC(=O)CN1CCOCC2(CCCN(Cc3ccc(F)cc3)C2)C1 (stereo not drawn)	34.24%
Cc1ncsc1CCN(C)C(=O)CN1CCCCCC1=O	24.36%
Cc1cnn(CC2CCCCN2CCS(C)(=O)=O)c1 (stereo not drawn)	44.41%
COCCN1C(=O)[C@]2(CC[C@@H]3CN(C(=O)NC(C)C)C[C@@H]32)N=C1C	16.91%
O=C(NCCn1ccnc1)c1ccn(-c2cccc(F)c2)n1	8.37%
CNC(=O)CC1CCN(C(=O)NCC2(c3ccccc3F)CC2)CC1	-23.23%
CCN1CCN(C(=O)CCc2c(C)noc2Cl)CC1	-61.5%
Cc1noc(CN(C)C2CCCN(Cc3noc(C4CC4)n3)C2)n1 (stereo not drawn)	-23.42%
c1ccc(COC[C@]23COC[C@H]2CN(c2ncccn2)C3)nc1	-19.09%
COCCOCC(=O)Nc1ccc(C)cc1F	11.28%
CC(Cn1cccn1)NCc1nc(-c2cccc(Cl)c2)no1 (stereo not drawn)	73.05%
Cc1nccc([C@@H]2C[C@H]3CN(S(=O)(=O)c4ccccc4)C[C@H]3O2)n1	32.41%
O=C1CC(N(C(=O)c2ccc(F)c(F)c2)C2CC2)C(=O)N1 (stereo not drawn)	-20.51%
CCC(CN1CCOCC1)n1cncc1-c1ccc2c(c1)CCN2CC (stereo not drawn)	8.33%
O=C(Cc1ccccn1)N1CCn2cc(Cn3cncn3)nc2C1	-33.15%

Structure (SMILES)	INHIBITION
CN(C)c1ncccc1CNC(=O)N1CCCC1c1ccsc1 (stereo not drawn)	43.93%
O=C(C1CCCC1)N1C[C@@H]2CCN(c3cnccn3)C[C@@H]2C1	28.75%
Cc1ccc2nc(CN3CCN(C4CCCCC4)C(=O)C3)cc(O)c2c1	-17.17%
Cc1ccc(CN2C[C@@H](OCc3ccccn3)[C@H]3COC[C@H]32)o1	-4.92%
O=c1[nH]c(N2CCCCC2)nc2c1CCN(Cc1cccnc1)C2	43.23%
CC(C)(CN1CCC(Cc2cccc(C(=O)O)c2)C1)N1CCOCC1 (stereo not drawn)	-32.96%
COc1cccc(Cn2cc(C3=CCN(CC(=O)N(C)C)CC3)cn2)c1	57.41%
Cc1ccc(S(=O)(=O)N2CCC(S(=O)(=O)c3nncn3C)CC2)cc1C	-19.3%
CC(C)c1cccc(-n2cc(O)c(C(=O)O)n2)c1	50.61%
CCOc1nc2cccnc2n(CC(=O)NCCOC)c1=O	74.49%
O=C(c1ccco1)N1CCC2(CCCN(c3ncccn3)C2)C1 (stereo not drawn)	-18.02%
O=c1c2c[nH]c(N3CCCCC3)nc-2cn1-c1ccc2c(c1)OCO2	33.2%
O=C(c1ccnc(-n2ccnc2)c1)N1CCCC(n2ccnc2)C1 (stereo not drawn)	70.27%
COc1c(C2CCCN2C(=O)c2cc(C)on2)c(C)nn1C (stereo not drawn)	51.94%
N#Cc1ccsc1N1CCC(Sc2ccncc2)C1=O (stereo not drawn)	35.61%
Cn1c2ncccc2c(=O)n1CC(=O)NCCC1=CCCCC1	54.49%
CCn1nc(C)c(C(C)NC(=O)c2cccc(NCC(=O)O)c2)c1C (stereo not drawn)	-6.64%
O=C(CN1CCOC1=O)N1CCC2(CCc3ccccc32)CC1	55.36%
c1csc(COC[C@H]2CCC[C@]23CN(Cc2ccoc2)CCO3)n1	36.29%
c1cnnc(N2CCCC2CNCc2ccsc2)c1 (stereo not drawn)	54.85%
Cc1ccc2oc(=O)n(CC(=O)N3CCC4(CC3)CN(C)C(=O)O4)c2c1	-55.13%
CS(=O)(=O)NCCCN1CCCC1c1ccccc1 (stereo not drawn)	42.11%
c1cnc(-c2nc(CN3CCn4c(nnc4C4CC4)C3)cs2)nc1	63.64%
O=C(C1CCC1)N1CCC2(CCNCC2)C1	2.94%
CC(=O)N1CCCC1C(=O)NCCOc1cccc(F)c1 (stereo not drawn)	16.25%
CCc1sc(C(=O)Nc2cnn(CC(N)=O)c2)cc1C	2.51%
